Screens (PubChem BioAssay)
An excerpt weighted towards active compounds, which were near 4.7% of everything screened.
TRHR agonist-1: TRH receptor (human) agonism; P34981; TRHR cells, calcium flux fluo-8, FDSS agonist mode; activation, % at 2 µM; 360,000 tested, 0.18% active; in the data active = activation above about 30%; also: 0% is about no effect
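Steps: seed TRHR cells overnight; add fluo-8 no-wash Ca dye, RT 30 min–1.5 h; record 10 s baseline; pin-transfer compounds; monitor fluorescence 1 cycle/s for the agonist window. Calcium increases flag candidate agonists.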
D1 antagonist: antagonists of human D1 dopamine receptor. AID 504652. P21728. activity change, negative = inhibition, % at 10 µM. HEK293 TREx D1 cells, calcium flux, dopamine EC80; active compounds read low. 360,000 tested, 3.2% active; in the data active = activity change below about -30%; also: % is scaled to controls: 0 for no effect and ±100 for the full control effect
Target sequence (P21728 whole entry, looked up): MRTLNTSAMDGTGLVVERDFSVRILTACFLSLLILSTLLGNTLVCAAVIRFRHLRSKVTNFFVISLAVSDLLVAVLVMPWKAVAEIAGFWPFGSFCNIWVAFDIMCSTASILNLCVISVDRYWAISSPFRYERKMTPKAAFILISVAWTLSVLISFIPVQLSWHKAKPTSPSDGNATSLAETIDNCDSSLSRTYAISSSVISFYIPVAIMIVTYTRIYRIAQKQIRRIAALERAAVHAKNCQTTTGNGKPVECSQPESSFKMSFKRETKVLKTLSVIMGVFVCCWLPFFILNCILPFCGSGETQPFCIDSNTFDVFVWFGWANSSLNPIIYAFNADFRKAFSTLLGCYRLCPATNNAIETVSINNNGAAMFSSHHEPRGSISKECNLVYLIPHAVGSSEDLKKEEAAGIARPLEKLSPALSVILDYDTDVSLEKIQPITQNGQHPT
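Using tetracycline-induced force-coupled D1 Hek293 cells and a calcium dye, signals were followed for 180 s after compound, then for 180 s after EC80 dopamine, to detect inhibitors.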
D1 PAM: human D1 dopamine receptor positive modulation. P21728. HEK293 TREx D1 cells, calcium flux, dopamine EC20 potentiation. potentiation, % at 10 µM. 360,000 tested, 0.036% active. AID 504651; in the data active = potentiation above about 30%; also: 0% is about no effect
D1 ag: activates the human D1 dopamine receptor. P21728. HEK293 T-REx D1 cells, calcium flux, agonist mode. activation, % at 2 µM. 360,000 tested, 1% active. AID 504660; in the data active = activation above about 30%; also: 0% is about no effect
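Agonism was scored from calcium flux recorded over 180 s (1 read/s) after pintool compound addition, following a 10-cycle baseline. Cells were inducible force-coupled HEK293 TREx D1, plated overnight at 30 C and loaded with no-wash calcium dye.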
TRHR enhancer-1: allosterically enhances the human TRH receptor | enhancement, % at 2 µM | P34981 | 360,000 tested, 0.66% active | TRHR cells, fluo-8 calcium fluorescence, EC20 TRH enhancement | AID 493056; in the data active = enhancement above about 30%; also: 0% is about no effect
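TRHR-expressing cells loaded with fluo-8 calcium dye were read kinetically (ex 480/em 530) during compound addition, then stimulated with an EC20 of TRH (10 nM final). Enhancement of the Gq-mediated intracellular calcium response was scored.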
TRHR enhancer-2: confirmation of human TRH receptor allosteric enhancers; shares compounds with TRHR enhancer-1; TRH receptor cell assay, enhancer confirmation qHTS; activity change, negative = inhibition, % at 46.1 µM; 970 tested, under 10 active; AID 493076;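 also: compound effect scored on response to added TRH at EC20 of 10 nM; 0% is about no effect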
TRHR agonist-2: human TRH receptor agonism confirmation | shares compounds with TRHR enhancer-1 | TRHR-expressing cells, agonist activation read-out | Potency, µM (series often up to 46.1 µM), for inactives: at the highest dose activation, actives largely listed as activators | 970 tested, 8% active; also: potency is read from the fitted curve at half-maximal effect; 0% is about no effect; nearly all actives have a fitted effect of over 75% in size
An asterisk follows results filed as active. Unless noted, calls follow the shape of the dose curve; as a rule, active = well fitted curve in the direction sought with a large enough effect; inconclusive = small, poorly fitted or top-dose-only effect, or another doubt; inactive = no such curve, though single readings can be large; an effect the other way counts as inactive or inconclusive.

Cn1nc(C(=O)OCC(=O)Nc2ccc(Cl)cc2Cl)c2ccccc2c1=O was read as TRHR agonist-1 0, D1 antagonist 1, D1 PAM -10, D1 ag 0, TRHR enhancer-1 42*, TRHR enhancer-2 -2 and TRHR agonist-2 -1%.
`Cc1cccc(-c2nc(CN3CCCC(C(=O)NC4CCCCCC4)C3)c(C)o2)c1` (stereo not drawn) gave TRHR agonist-1 1, D1 antagonist -15, D1 PAM -4, D1 ag 27 and TRHR enhancer-1 2.
`COC(=O)c1sc(-c2ccc(Cl)cc2)cc1NC(=O)CSCC(=O)O` gave TRHR agonist-1 0, D1 antagonist 2, D1 PAM 0, D1 ag 3 and TRHR enhancer-1 -2.
For CCSc1nnc(NC(=O)Nc2cccc(C)c2)s1 the results were TRHR agonist-1 2, D1 antagonist -10, D1 PAM 0, D1 ag 18 and TRHR enhancer-1 -7.
`O=C(O)c1ccc2c3c(cccc13)C(=O)N(c1ccccc1)C2=O` gave TRHR agonist-1 0, D1 antagonist -4, D1 PAM -1, D1 ag 7 and TRHR enhancer-1 6.
`Cc1ccc(S(=O)(=O)NCCc2c[nH]c3ccccc23)cc1` gave TRHR agonist-1 0, D1 antagonist -19, D1 PAM -6, D1 ag 4 and TRHR enhancer-1 -1.
For CC(C)CC(=O)NC(=S)N1CCCCCC1 the results were TRHR agonist-1 0, D1 antagonist 8, D1 PAM -6, D1 ag -2, TRHR enhancer-1 42*, TRHR enhancer-2 inconclusive and TRHR agonist-2 0%.
`COc1ccccc1N1CCN(Cc2nc3ccccc3[nH]2)CC1` gave TRHR agonist-1 0, D1 antagonist -10, D1 PAM 7, D1 ag 1, TRHR enhancer-1 50*, TRHR enhancer-2 5 and TRHR agonist-2 -1%.
`CC(C)CCNC(=O)NC(=O)CSc1ccc(S(=O)(=O)N2CCOCC2)cn1` gave TRHR agonist-1 -1, D1 antagonist 14, D1 PAM 4, D1 ag 0, TRHR enhancer-1 63*, TRHR enhancer-2 13 and TRHR agonist-2 -1%.
`CC1(NC(=O)c2ccccc2)CCN(CCCc2ccccc2)C1=O` (stereo not drawn) gave TRHR agonist-1 0, D1 PAM 2, D1 ag -1 and TRHR enhancer-1 -5.
CCc1nc(SCC(=O)Nc2ccccc2C(=O)OC)n[nH]1 was read as TRHR agonist-1 0, D1 antagonist -6, D1 PAM 4, D1 ag -1 and TRHR enhancer-1 4.
Cc1cccc(CC(C)NC(=O)c2cc(COc3ccc(C)c(C)c3)on2)n1 (stereo not drawn) was read as TRHR agonist-1 -1, D1 antagonist -24, D1 PAM 2, D1 ag 2 and TRHR enhancer-1 8.
COC(=O)c1nn(-c2cccc(C(F)(F)F)c2)c(=O)cc1Sc1ccccn1 was read as TRHR agonist-1 -1, D1 antagonist 3, D1 PAM -4, D1 ag 0 and TRHR enhancer-1 39*.
`COc1ccc(C)cc1NC(=O)C(OC(=O)c1cnccn1)c1ccccc1` (stereo not drawn) gave TRHR agonist-1 0, D1 antagonist 7, D1 PAM -4, D1 ag 1 and TRHR enhancer-1 5.
`O=Cc1c(NCc2ccco2)nc2ccccn2c1=O` gave TRHR agonist-1 0, D1 antagonist -1, D1 PAM -3, D1 ag 0, TRHR enhancer-1 46*, TRHR enhancer-2 -7 and TRHR agonist-2 4%.
`O=C(Nc1cccc(Br)c1)N1CCN2CCCCC2C1` (stereo not drawn) gave TRHR agonist-1 0, D1 antagonist -8, D1 PAM -1, D1 ag 2 and TRHR enhancer-1 0.
